# AmpC no deterg – AmpC beta-lactamase inhibition without detergent; AmpC nitrocefin hydrolysis, absorbance 480 nm, 0.0001% Triton; P00811; 0.52% of 330,000 active; Potency, µM (top dose mostly 57.1 µM), for the others: top-dose activity change, negative = inhibition, usual class: inhibitors;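 also: plate controls were no compound for no effect and no enzyme for full effect; nearly all actives have a fitted effect of over 20% in size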
# Target sequence (P00811 whole entry, looked up): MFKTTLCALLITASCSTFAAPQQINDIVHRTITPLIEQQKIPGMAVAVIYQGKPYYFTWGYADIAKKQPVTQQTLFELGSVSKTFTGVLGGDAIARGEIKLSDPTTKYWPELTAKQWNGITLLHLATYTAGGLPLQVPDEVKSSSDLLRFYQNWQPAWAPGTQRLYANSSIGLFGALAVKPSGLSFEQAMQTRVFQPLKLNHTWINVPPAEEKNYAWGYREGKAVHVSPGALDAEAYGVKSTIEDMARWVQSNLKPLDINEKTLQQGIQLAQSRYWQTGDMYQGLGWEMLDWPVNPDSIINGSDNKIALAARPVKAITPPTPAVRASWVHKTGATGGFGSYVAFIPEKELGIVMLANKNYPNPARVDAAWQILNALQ
#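 AmpC (5.3 nM in the dispensed reagent) in 20 mM phosphate pH 7.0 with 0.01% (detergent screen) or 0.0001% Triton X-100 was preincubated with compounds for 15 min at room temperature. Nitrocefin was then added from an 800 uM solution, and hydrolysis was followed at 480 nm.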
# AmpC inh detg – inhibitors of E. coli AmpC beta-lactamase with detergent | P00811 | AmpC hydrolysis of nitrocefin, absorbance 480 nm, 0.01% Triton | Potency, µM (highest dose often 114 µM), for the others: at the top dose activity change, negative = inhibition, most hits filed as inhibitors | 0.041% of 370,000 active | AID 485294;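 also: 0% = no-compound wells and -100% = no-enzyme wells; nearly all actives have a fitted effect of over 25% in size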
#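 AmpC (5.3 nM in the dispensed reagent) in 20 mM phosphate pH 7.0 with 0.01% (detergent screen) or 0.0001% Triton X-100 was preincubated with compounds for 15 min at room temperature. Nitrocefin was then added from an 800 uM solution, and hydrolysis was followed at 480 nm.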
# Sm TGR block – S. mansoni TGR enzyme inhibition; Q962Y6; purified TGR, DTNB reduction, TNB absorbance 405 nm; Potency, µM (top dose mostly 114 µM), for inactives: top-dose activity change, negative = inhibition, usual class: inhibitors; AID 485364; 3% of 360,000 active; also: nearly all actives have a fitted effect of over 60% in size
#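 First, TGR (20 nM dispensed) and NADPH were mixed with compound. Second, a 15 min room-temperature incubation followed. Third, further NADPH and then DTNB were added to start the reaction. Finally, TNB absorbance was monitored kinetically.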
# Starred values were filed as active, the others as inactive; ? = inconclusive; · = no result given. Hits are enriched below; roughly 3.3% of the tested compounds scored in any of these assays. Calls follow the shape of the dose curve; as a rule, active = well fitted curve in the direction sought with a large enough effect; inconclusive = small, poorly fitted or top-dose-only effect, or another doubt; inactive = no such curve, though single readings can be large; an effect the other way counts as inactive or inconclusive. Unless noted, % is scaled to controls: 0 for no effect and ±100 for the full control effect; potency is read from the fitted curve at half-maximal effect.
SMILES,AmpC no deterg,AmpC inh detg,Sm TGR block
N#CC1=C2SCN(Cc3ccccc3)CN2C(=O)CC1c1ccc2c(c1)OCO2 (stereo unspecified),-53%,1%,3.5µM*
CCCCC1C(=O)N(c2ccccc2)N(c2ccc(O)cc2)C1=O (stereo unspecified),-33%,?,10µM*
COc1ccccc1/C=C/C=N/NC(=O)c1ccccn1,-10%,-2%,-7%
Cc1ccc(OCC(=O)c2ccc(Cl)s2)c([N+](=O)[O-])n1,?,6%,3.5µM*
CC(=O)Oc1ccc(C(=O)[C@H]2[C@H]3C(=O)N(c4ccccc4)C(=O)[C@H]3[C@@H]3C=CC=NN32)cc1,-17%,-1%,?
CC1CCN(C(=O)C(Cc2ccccc2)n2cccc2)CC1 (stereo unspecified),10µM*,?,?
CCN(CC)C(=O)c1ccccc1NC(=O)CN1C(=O)c2ccccc2S1(=O)=O,0%,-4%,-5%
O=C(COC(=O)C1CCN(c2ccc(C(F)(F)F)cn2)CC1)NC1CCCCC1,78%,-12%,1%
O=C(CCOc1ccccc1)N(Cc1cccnc1)c1nc2c(F)cc(F)cc2s1,·,6%,5.6µM*
O=C(NC1CC1)c1ccc(CSCc2cccc(F)c2)o1,-15%,-13%,35µM*
Cc1nnc2n(C3CCCCC3)c(=O)c3c4c(sc3n12)CCC4,-6%,3%,-25%
CCOc1cc(CNC(C)C)c(Cl)cc1OCC(=O)NCCc1ccccc1,5%,3%,2%
N#Cc1ccc(OCC(=O)NCC(c2cccs2)N2CCOCC2)cc1 (stereo unspecified),0%,4%,0%
CC(=O)Nc1ccc(C(=O)CSc2nnnn2C2CCCC2)cc1,3%,10%,14%
CN(O)/C=N/C(=S)Nc1ccc(Cl)cc1Cl,-22%,1%,0.56µM*
O=c1c(O)cccc2cc(O)c(O)c(O)c12,10µM*,?,8.9µM*
O=C1CC(N2CCCCCC2)C(=O)N1c1ccc(F)cc1 (stereo unspecified),-39%,-1%,10µM*
Cc1nc2ncnn2c(N2CCCC(C(=O)Nc3ccc4c(c3)CCC4)C2)c1C (stereo unspecified),111%,-5%,-7%
COc1cccc(CC(=O)Nc2ccc(-c3nc4ccccc4s3)cc2Cl)c1,·,2%,2%
Cc1ccc(S(=O)(=O)N(Cc2ccccc2)c2ccccc2C(=O)NCc2cccnc2)cc1,69%,-12%,-6%
CCOC(=O)[C@H]1[C@H]2COc3ccc(Br)cc3[C@@H]2N2C(=O)CN(Cc3ccco3)C(=O)[C@@]12C,143%,5%,32µM*
O=C1[C@@H]2Cc3c([nH]c4ccccc34)C(c3ccc([N+](=O)[O-])cc3)N2C(=O)CN1C1CC1 (stereo partly specified),-2%,-3%,12%
C=CCNC(=O)COc1coc(CN2CCN(C(=O)c3ccco3)CC2)cc1=O,-12%,-13%,-27%
COc1ccc2c(c1)CC(NC(=O)Nc1cc(Cl)ccc1OC)CO2 (stereo unspecified),·,15%,-2%
CCCCn1c(SCC(=O)Nc2cc(C(F)(F)F)cc(C(F)(F)F)c2)nnc1C(CC)N(C)C (stereo unspecified),48%,-2%,-3%
SMILES,AmpC no deterg,AmpC inh detg,Sm TGR block
CCN(CC)CCCNC1=C(Cl)C(=O)c2ccccc2C1=O,-12%,6%,35µM*
CN(/N=C/c1cc([N+](=O)[O-])ccc1O)c1ccccc1,-25%,-10%,-6%
CCC(=O)Nc1ccc2c(c1)nc1n2CCN(C2CCCCC2)C1,-5%,-2%,?
Cc1nc2ccc([N+](=O)[O-])cc2nc1C,-17%,2%,4%
O=C(Nc1ccc2nc(-c3ccco3)[nH]c2c1)c1cccs1,-41%,3%,25µM*
O=C(CCS(=O)(=O)c1nc(-c2cccs2)cc(C(F)(F)F)n1)Nc1ccc(OC(F)(F)F)cc1,·,0%,-6%
O=C(N/N=C/c1ccoc1)c1ccccc1Br,-26%,-6%,-18%
O=C(COC(=O)C1CC2C=CC1C2)NCc1ccco1 (stereo unspecified),-2%,-21%,50µM*
COc1cc(C(=O)N=c2sc3c(C)ccc(OC)c3n2C)cc(OC)c1OC,-7%,-6%,-3%
CC(C)N1CCN(C(=O)c2ccc(NC(=O)c3ccc(Br)o3)cc2)CC1,-1%,?,22µM*
COc1ccccc1-c1cc(C(F)(F)F)nc(N2CCCC2)n1,-8%,-2%,3%
COc1ccccc1Nc1nc(-c2cccc(N3C(=O)c4ccccc4C3=O)c2)cs1,-19%,-13%,-3%
Cc1ccc(N2C(=O)NC(=O)/C(=C\c3cc(C)n(-c4ccc(C(=O)O)cc4)c3C)C2=O)cc1,-21%,-9%,?
CCN1CCN(C(c2ccccc2)c2nnnn2Cc2ccc(OC)cc2)CC1 (stereo unspecified),22%,3%,44%
Cc1ccccc1NC(=O)c1nc(S(C)(=O)=O)ncc1Cl,-9%,-9%,?
Cc1ccc(N(C)C(=O)CN(C)S(=O)(=O)c2ccc3c(c2)n(C)c(=O)c(=O)n3C)cc1,4%,-15%,-10%
Cc1cc(S(=O)(=O)Nc2cc3c(cc2N2CCOCC2)n(C)c(=O)c(=O)n3C)ccc1F,·,1%,-33%
Clc1ccccc1CN1CCC(Cc2ccccc2)CC1,-11%,-1%,6%
Cc1sc2c(c1C)C(O)=C(C(=O)Nc1ccccc1)S(=O)(=O)N2C,-30%,-6%,3.5µM*
COc1ccc(CNC(=O)C(=O)NCC(c2cccnc2)N2CCN(c3ccccc3F)CC2)cc1 (stereo unspecified),·,21%,8%
Cc1ccnc(SCc2cn3c(C)cc(C)nc3n2)n1,-6%,7%,-2%
COC(=O)C1=C(O)/C(=C\c2ccc(CNC(=O)C(=O)Nc3ccc(C)c(C)c3)o2)N=C1C,-18%,?,32µM*
COc1ccc2cc(C(=O)NCCc3ccccc3)[nH]c2c1,-23%,-5%,-18%
O=C(CSc1nc2c(oc3ccccc32)c(=O)n1Cc1ccco1)Nc1cccc(Cl)c1,·,22%,-4%
CC(C)Oc1ccc(C2c3c(oc4ccccc4c3=O)C(=O)N2CCCN2CCOCC2)cc1 (stereo unspecified),82%,0%,40µM*
SMILES,AmpC no deterg,AmpC inh detg,Sm TGR block
COc1ccc(SC[C@H](Cc2ccccc2)N2CC[C@@H](C)CCC2=O)cc1,2%,3%,-16%
CCOc1ccc(C(c2c(NC(=O)c3ccccc3)sc(C)c2C)N2CCN(C)CC2)cc1 (stereo unspecified),133%,5%,-1%
O=S(=O)(c1ccc(Br)cc1)c1nc(-c2ccco2)oc1NCC1CCCO1 (stereo unspecified),0%,-12%,20µM*
COc1ccc(CN2CCSCC2)cc1C,0%,0%,-1%
CN1C(=O)N(C)C(=O)C2(Cc3cc(N)ccc3N3CCN(c4ccccc4F)CC32)C1=O (stereo unspecified),69%,-13%,?
O=C(COc1ccc(Cl)cc1)NCCCNC(=O)c1cnccn1,-14%,-1%,?

# Screening data (PubChem BioAssay)
